In PubChem BioAssay AID489025 (Southern Research Specialized Biocontainment Screening …, 2010):
Out of some 2,300 compounds screened, about 790 (34%) were called active. How the calls were made is not given here. The list shows a part of the results. Entries that show only a call come without a potency. Potency and affinity values are given separately.

Assay: THP-1 cell cytotoxicity, dose response, cytotoxicity control for non-replicating M. tuberculosis project (AID 489025)
Conditions: THP-1 cell viability; series mostly up to 40 µM
With `COCCn1c(C)cc(C(=O)COC(=O)c2ccc(Br)o2)c1C` the outcome was “inactive”. In the case of `CCCN1C(=O)SC(CC(=O)Nc2ccccc2)C1=O` (stereo not given), the outcome is reported as “inactive”. For `Nc1nnc(Sc2ncccc2[N+](=O)[O-])s1`, the outcome was “inactive”. With `CNc1nnc(Sc2ncccc2[N+](=O)[O-])s1` the outcome was “inactive”. With `COc1ccc(OCCSc2nnc(Cc3cccc4ccccc34)n2N)cc1` the outcome was “inactive”. With `O=C(c1ccccc1)n1c(=O)c(F)cn(COCCBr)c1=O` the outcome was “inactive”. For `O=C(Cn1cc([N+](=O)[O-])nc1[N+](=O)[O-])N1CCN(c2ccccc2)CC1`, the outcome was “inactive”. For `CCOC(=O)C(Nc1ccc2ccccc2c1)C(=O)OCC`, the outcome was “inactive”. In the case of `Cc1nnc(NC(=O)c2ccc3ccccc3c2)o1`, the outcome is reported as “inactive”. In the case of `COc1cccc(NC(=O)c2cc3ccccc3oc2=O)c1`, the outcome is reported as “inactive”. In the case of `O=c1oc2ccccc2c2c1nc(C(F)(F)F)n2-c1ccccc1`, the outcome is reported as “inactive”. For `COC(=O)CN(C#N)c1nc(SC)nc(N(C)C)n1`, the outcome was “inactive”. For `Cc1ccc(N2NC(=O)/C(=C/C=C/c3ccco3)C2=O)cc1C`, the outcome was “inactive”. In the case of `O=C(NC(=S)Nn1cnc2c(cnn2-c2ccccc2)c1=O)c1ccccc1`, the outcome is reported as “inactive”. With `CCOC(=O)Cn1c2ccc(F)cc2c2nc(C)sc21` the outcome was “inactive”. For `Cc1nnc(N/N=C/c2ccc(Br)cc2)n1N`, the outcome was “inactive”. With `Cc1ccccc1OCC(=O)OCC(=O)c1ccc[nH]1` the outcome was “inactive”. With `CC1(CCc2ccc3c(c2)OCO3)NC(=O)c2ccccc2N1` (stereo not given) the outcome was “inactive”. In the case of `O=C(COc1ccc(Br)cc1)N/N=C1/SCC(=O)N1Cc1ccco1`, the outcome is reported as “inactive”. For `CCc1nnc(N/N=C/c2c(F)cccc2Cl)n1N`, the outcome was “inactive”. With `O=C(N/N=C1\CCCc2c1[nH]c1ccc(Cl)cc21)c1ccncc1` the outcome was “inactive”. In the case of `Cc1ccsc1/C=N/NC(=O)c1ccncc1`, the outcome is reported as “inactive”. In the case of `COc1ccc(C(C)=O)cc1COC(=O)c1ccc2ccccc2n1`, the outcome is reported as “inactive”. With `c1nc2n(n1)C1=C(CCCC1)C1(CCCCC1)N2` the outcome was “inactive”. For `CCOC(=O)c1ccc(NC(=O)NS(=O)(=O)c2ccc(C)cc2)cc1`, the outcome was “inactive”. In the case of `CCOc1ccc(NC(=O)c2nnn(CC(=O)Nc3ccccc3OC)c2N)cc1`, the outcome is reported as “inactive”. With `Cc1ccc(NC(=O)CN(C)CC(=O)Nc2ccc(F)c(Cl)c2)cc1` the outcome was “inactive”. In the case of `CC1CCN(S(=O)(=O)c2cccc(C(=O)Oc3ccc([N+](=O)[O-])cc3)c2)CC1`, the outcome is reported as “inactive”. With `CN(C)S(=O)(=O)c1ccc(C(=O)Oc2ccccc2)cc1` the outcome was “inactive”. In the case of `CC(C)C(=O)Nc1cccc(-c2nc3ccccc3c(=O)o2)c1`, the outcome is reported as “inactive”. In the case of `CCOC(=O)Cn1c(C)c(Br)c(=O)c2cccc(C)c21`, the outcome is reported as “inactive”. For `CN(C)Cc1ccccc1Sc1ccc(Br)cc1`, the outcome was “inactive”. With `FC(F)(F)c1nc(SCc2ccc(Cl)cc2Cl)n[nH]1` the outcome was “inactive”. In the case of `COC(=O)COc1ccc(S(=O)(=O)N2CCN(c3ccccc3F)CC2)cc1`, the outcome is reported as “inactive”. In the case of `O=C(CN1CCCCC1)Nc1nnc(-c2ccc([N+](=O)[O-])cc2)s1`, the outcome is reported as “inactive”. With `Cc1ccccc1N1CCN(Cc2ccc([N+](=O)[O-])o2)CC1` the outcome was “inactive”. With `O=[N+]([O-])c1ccc(CN2CCN(c3ccccc3Cl)CC2)o1` the outcome was “inactive”. In the case of `Cc1cc2cc(CNC(=O)C3CCCC3)ccc2n1C`, the outcome is reported as “inactive”. For `O=C(CN1CCN(c2ccccc2)CC1)Nc1nnc(-c2ccccc2)s1`, the outcome was “inactive”. For `O=C(Oc1ccccc1)c1ccc(COC(=O)c2cnccn2)cc1`, the outcome was “inactive”. With `Cc1ccc(CNC(=O)c2cnccn2)cc1` the outcome was “inactive”. In the case of `COc1ccccc1C1=Nn2c(nnc2C2CCCCC2)SC1`, the outcome is reported as “inactive”. For `O=C(Nc1ccc(Cl)cn1)C1COc2ccccc2O1` (stereo not given), the outcome was “inactive”. With `O=c1oc(-c2cccs2)nc2c1cnn2-c1ccccc1` the outcome was “inactive”. For `Cc1ccccc1Cn1cc(NC(=O)c2noc(C(C)C)c2[N+](=O)[O-])cn1`, the outcome was “inactive”. In the case of `COc1ccc(CN=C(C#N)C2=C(O)c3ccccc3C2=O)cc1`, the outcome is reported as “inactive”. For `CC(C)CN1C(=O)CC(Sc2ccccc2C(=O)O)C1=O` (stereo not given), the outcome was “inactive”. With `CC(=O)c1c(C)n(C)c2ccc(OC(=O)c3ccco3)cc12` the outcome was “inactive”. With `Cc1ccc(NC(=O)CCSc2nnc(Cc3ccccc3)o2)cc1` the outcome was “inactive”. In the case of `O=C(NCc1ccccc1CN1CCCC1)c1cc2ccccc2o1`, the outcome is reported as “inactive”. For `Oc1ccc(Cl)cc1CNCc1ccc(F)cc1`, the outcome was “inactive”. In the case of `Brc1ccc(-c2ccc(CNCc3ccccn3)o2)cc1`, the outcome is reported as “inactive”. In the case of `O=c1cc(C(F)(F)F)[nH]c2c(C(F)(F)F)cccc12`, the outcome is reported as “inactive”. In the case of `CN(C)CCN1C(=O)c2oc3ccccc3c(=O)c2C1c1cccc(Br)c1` (stereo not given), the outcome is reported as “inactive”. With `O=C(c1cc2ccccc2o1)N1CCN(Cc2ccccc2)CC1` the outcome was “inactive”. In the case of `O=C1CCC(=O)N1CNc1ccc(Oc2ccccc2)cc1`, the outcome is reported as “inactive”. In the case of `O=C(Nc1sc2c(c1C(=O)O)CCCC2)c1ccc(F)cc1`, the outcome is reported as “inactive”. In the case of `COC(=O)CCC(=O)Nc1sc(Cc2ccccc2)c(C)c1C(N)=O`, the outcome is reported as “inactive”. With `O=C(c1ccc([N+](=O)[O-])o1)N1CCc2ccccc2C1` the outcome was “inactive”. In the case of `O=C(CCSc1nnc(-c2ccncc2)o1)Nc1ccc(Cl)cc1`, the outcome is reported as “inactive”. In the case of `CC1(C)CC(=O)c2cc(C(=O)NNc3ccccc3)c(=O)n(-c3ccccc3)c2C1`, the outcome is reported as “inactive”. In the case of `Cc1c(Cl)cccc1-c1ccc(CNCc2ccccn2)o1`, the outcome is reported as “inactive”. In the case of `CC(C)(C)CC(=O)NC(=S)NCc1ccco1`, the outcome is reported as “inactive”. With `O=C(c1cc(F)ccc1F)C1CCCN(Cc2ccc3nonc3c2)C1` (stereo not given) the outcome was “inactive”. In the case of `COCc1[nH]nc2c1C(c1sccc1C)C(C#N)=C(N)O2` (stereo not given), the outcome is reported as “inactive”. In the case of `CCOC(=O)N1CCC(N2CCCC(C(=O)c3ccc4cc(OC)ccc4c3)C2)CC1` (stereo not given), the outcome is reported as “inactive”. With `CCOC(=O)CNCCC(=O)c1ccc(Br)cc1` the outcome was “inactive”. With `O=C(NCc1cccs1)c1ccc([N+](=O)[O-])cc1` the outcome was “inactive”. In the case of `O=C(Nc1nccs1)c1ccc2ccccc2c1`, the outcome is reported as “inactive”. In the case of `CCOC(=O)c1cc(-c2csc(COc3ccc(Cl)cc3)n2)on1`, the outcome is reported as “inactive”. With `CC(C)CCC1=NN(C(=O)c2ccco2)C(O)(C(F)(F)F)C1` (stereo not given) the outcome was “inactive”. In the case of `O=C(NC(=S)NCCc1ccccc1)c1ccccc1`, the outcome is reported as “inactive”. In the case of `Cc1cc(C(=O)NNc2ccc(Cl)cc2)no1`, the outcome is reported as “inactive”. With `O=C(OCc1ccccn1)c1ccc(COc2ccccc2Cl)o1` the outcome was “inactive”. For `Cc1n[nH]c(C)c1CCNC(=O)C1CCC(=O)N(Cc2ccccc2F)C1` (stereo not given), the outcome was “inactive”. With `C=CCn1c(NC(=O)c2ccccc2)nc2ccccc21` the outcome was “inactive”. In the case of `O=C(Nc1nc2ccccc2n1CCN1CCCC1)C1CCCCC1`, the outcome is reported as “inactive”. In the case of `Cn1c(CNc2ccccc2O)nc2ccccc21`, the outcome is reported as “inactive”. In the case of `O=C(Nc1ccc(Cl)cc1)C1CCCC1`, the outcome is reported as “inactive”. In the case of `CCCCSc1nnc(-c2cc(Br)ccc2N)c(=O)[nH]1`, the outcome is reported as “inactive”. In the case of `O=C(c1ccc(Br)o1)N1CCC(Cc2ccccc2)CC1`, the outcome is reported as “inactive”. With `CN1c2ccsc2/C(=N/Nc2ccccc2)CS1(=O)=O` the outcome was “inactive”. For `COC(=O)c1ccc(N2CCN(CCNC(=O)Nc3ccc(OC)cc3)CC2)cc1`, the outcome was “inactive”. In the case of `CCc1ccc(N2CCN(CCNC(=O)Nc3ccc(OC)cc3)CC2)cc1`, the outcome is reported as “inactive”. In the case of `O=C1Nc2cc(C(=O)NCCCN3CCOCC3)ccc2S/C1=C/c1cccc(Cl)c1`, the outcome is reported as “inactive”. For `O=C1CC(N2CCSCC2)C(=O)N1CCc1ccccc1` (stereo not given), the outcome was “inactive”. For `CCOC(=O)C(=O)Cc1nc2ccccc2s1`, the outcome was “inactive”. In the case of `Cc1ccc(-c2nnc(COC(=O)c3cccs3)o2)cc1`, the outcome is reported as “inactive”. With `O=C(COc1ccc2ccccc2c1)N1CCCC1` the outcome was “inactive”. For `O=C(NCCN1C(=O)S/C(=C\c2ccccc2F)C1=O)C1CCN(S(=O)(=O)c2cccs2)CC1`, the outcome was “inactive”. In the case of `O=C(O)CCCCCN1C(=O)/C(=C\c2ccncc2)SC1=S`, the outcome is reported as “inactive”. For `O=C(COC(=O)CCN1C(=O)/C(=C\C=C\c2ccccc2)SC1=S)Nc1cc(F)ccc1F`, the outcome was “inactive”. In the case of `CCOC(=O)Cn1cc(C#N)c2ccccc21`, the outcome is reported as “inactive”. With `CC1CCC/C(=C\Nc2ccc(C(=O)O)c(O)c2)C1=O` (stereo not given) the outcome was “inactive”. In the case of `Cc1cccnc1NC(=O)C1COc2ccccc2O1` (stereo not given), the outcome is reported as “inactive”. With `N=c1oc2ccccc2cc1C(=O)Nc1ccccc1` the outcome was “inactive”. With `Cc1cc(Cl)ccc1N(CC(=O)NCc1ccccc1)S(C)(=O)=O` the outcome was “inactive”. In the case of `CC(=O)c1ccc(NC(=O)c2cc(CC(C)C)on2)cc1`, the outcome is reported as “inactive”. In the case of `CN(CCS(=O)(=O)c1ccc(Cl)cc1)Cc1cccnc1`, the outcome is reported as “inactive”. With `O=C(COc1ccc(Br)cc1)N/N=C1/SCC(=O)N1Cc1ccccc1` the outcome was “inactive”. For `O=C(Nc1nnc(COc2ccc(Cl)cc2)s1)c1ccco1`, the outcome was “inactive”. In the case of `O=C(NC(=S)N1CCN(C/C=C/c2ccccc2)CC1)c1ccco1`, the outcome is reported as “inactive”. For `COC(=O)C(C)Oc1ccc2cc(-c3ccccc3)c(=O)oc2c1` (stereo not given), the outcome was “inactive”. For `COc1ccc(NC(=O)C(=O)NNC(=O)C(C)Oc2ccc(Cl)cc2Cl)cc1` (stereo not given), the outcome was “inactive”. In the case of `C=CCN(CC=C)C(=O)Cc1ccc(F)cc1`, the outcome is reported as “inactive”. For `C=C(C)C1Cc2c(C)nn(-c3nc(C)cc(C)n3)c2C1` (stereo not given), the outcome was “inactive”. In the case of `CCOC(=O)Cn1c(-c2ccccc2)ccc(C#N)c1=O`, the outcome is reported as “inactive”. In the case of `O=[N+]([O-])c1cnc(Nc2ccc(Cl)cn2)c([N+](=O)[O-])c1`, the outcome is reported as “inactive”. In the case of `O=c1cc(-c2ccccc2Cl)oc2ccc([N+](=O)[O-])c(O)c12`, the outcome is reported as “inactive”. With `O=C1c2cccc3cc([N+](=O)[O-])cc(c23)C(=O)N1c1ccccc1O` the outcome was “inactive”. With `NCCNc1ccc([N+](=O)[O-])c2cccnc12` the outcome was “inactive”. For `CC(=O)Nc1ccc(OC(=O)c2ccc(Br)c([N+](=O)[O-])c2)cc1`, the outcome was “inactive”. For `Cc1ccc(OC(=O)c2sc3ncn(C)c(=O)c3c2C)cc1`, the outcome was “inactive”. For `CC(C)CN1C(=O)/C(=C(/C#N)C(=O)NC2CCCCC2)c2ccccc21`, the outcome was “inactive”. In the case of `Cc1ccc(NC(=O)CO/N=C/c2ccccc2C)c(C)c1`, the outcome is reported as “inactive”. With `COc1cc2[nH]c(Cl)c([N+](=O)[O-])c2cc1OC` the outcome was “inactive”. For `CCOC(=O)c1csc(COc2ccc(OC)cc2)n1`, the outcome was “inactive”. With `O=C(NCc1nnc(SC/C=C/c2ccccc2)o1)c1ccco1` the outcome was “inactive”. In the case of `O=C(CCNc1cccc(Cl)c1)c1ccco1`, the outcome is reported as “inactive”. With `COC(=O)CCc1nc2c(C#N)c(-c3ccc(Cl)cc3)ccn2n1` the outcome was “inactive”.
